# Legend:
# [1] = biological target: T1, Mitogen-activated protein kinase kinase kinase 7 (Homo sapiens) (UniProt O43318); conditions: at 10 µM
# T1 sequence (whole entry): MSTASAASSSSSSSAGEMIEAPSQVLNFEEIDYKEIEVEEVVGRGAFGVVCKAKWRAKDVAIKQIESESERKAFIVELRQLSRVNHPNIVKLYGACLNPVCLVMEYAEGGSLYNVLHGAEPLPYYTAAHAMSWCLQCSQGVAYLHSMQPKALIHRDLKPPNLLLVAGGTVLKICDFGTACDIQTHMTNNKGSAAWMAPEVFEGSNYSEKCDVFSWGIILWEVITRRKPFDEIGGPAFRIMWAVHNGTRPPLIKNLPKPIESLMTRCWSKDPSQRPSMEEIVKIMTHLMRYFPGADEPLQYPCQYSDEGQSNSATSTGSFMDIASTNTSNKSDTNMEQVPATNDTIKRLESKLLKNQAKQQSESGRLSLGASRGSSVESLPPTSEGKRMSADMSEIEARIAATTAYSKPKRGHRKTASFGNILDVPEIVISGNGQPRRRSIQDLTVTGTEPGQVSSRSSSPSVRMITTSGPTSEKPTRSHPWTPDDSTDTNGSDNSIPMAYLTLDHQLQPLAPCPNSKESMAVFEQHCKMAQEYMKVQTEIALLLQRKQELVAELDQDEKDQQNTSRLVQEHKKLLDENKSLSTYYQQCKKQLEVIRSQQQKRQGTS
# [2] = biological target: T2, Serine/threonine-protein kinase TAO1 (Homo sapiens) (UniProt Q7L7X3); conditions: at 10 µM
# T2 sequence (whole entry): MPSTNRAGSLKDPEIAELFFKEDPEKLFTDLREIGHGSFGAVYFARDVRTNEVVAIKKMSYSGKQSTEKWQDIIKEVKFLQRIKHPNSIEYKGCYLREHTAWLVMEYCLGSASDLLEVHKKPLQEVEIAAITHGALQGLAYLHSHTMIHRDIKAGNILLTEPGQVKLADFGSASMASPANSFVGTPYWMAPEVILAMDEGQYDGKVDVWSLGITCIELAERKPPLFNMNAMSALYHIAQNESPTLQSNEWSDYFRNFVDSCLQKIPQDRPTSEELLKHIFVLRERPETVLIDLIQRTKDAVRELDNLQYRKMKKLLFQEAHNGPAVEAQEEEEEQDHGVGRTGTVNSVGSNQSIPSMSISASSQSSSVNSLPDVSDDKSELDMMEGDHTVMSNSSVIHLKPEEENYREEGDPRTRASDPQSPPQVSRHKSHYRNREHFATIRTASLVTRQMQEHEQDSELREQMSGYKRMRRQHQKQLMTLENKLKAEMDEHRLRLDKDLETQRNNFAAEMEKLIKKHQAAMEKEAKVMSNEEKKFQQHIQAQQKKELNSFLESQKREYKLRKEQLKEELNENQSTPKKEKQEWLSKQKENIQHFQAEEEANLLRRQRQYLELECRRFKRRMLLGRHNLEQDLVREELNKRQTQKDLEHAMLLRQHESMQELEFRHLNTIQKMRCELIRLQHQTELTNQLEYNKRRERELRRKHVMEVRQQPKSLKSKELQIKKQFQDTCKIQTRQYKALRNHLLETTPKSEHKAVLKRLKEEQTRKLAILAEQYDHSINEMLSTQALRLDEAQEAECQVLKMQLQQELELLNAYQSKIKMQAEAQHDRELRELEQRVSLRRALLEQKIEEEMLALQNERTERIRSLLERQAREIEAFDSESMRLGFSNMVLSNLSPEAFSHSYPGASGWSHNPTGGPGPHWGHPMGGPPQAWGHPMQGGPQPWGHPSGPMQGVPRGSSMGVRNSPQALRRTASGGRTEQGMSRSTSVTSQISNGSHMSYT
# [3] = biological target: T3, Serine/threonine-protein kinase TAO2 (Homo sapiens) (UniProt Q9UL54); conditions: at 10 µM
# T3 sequence (whole entry): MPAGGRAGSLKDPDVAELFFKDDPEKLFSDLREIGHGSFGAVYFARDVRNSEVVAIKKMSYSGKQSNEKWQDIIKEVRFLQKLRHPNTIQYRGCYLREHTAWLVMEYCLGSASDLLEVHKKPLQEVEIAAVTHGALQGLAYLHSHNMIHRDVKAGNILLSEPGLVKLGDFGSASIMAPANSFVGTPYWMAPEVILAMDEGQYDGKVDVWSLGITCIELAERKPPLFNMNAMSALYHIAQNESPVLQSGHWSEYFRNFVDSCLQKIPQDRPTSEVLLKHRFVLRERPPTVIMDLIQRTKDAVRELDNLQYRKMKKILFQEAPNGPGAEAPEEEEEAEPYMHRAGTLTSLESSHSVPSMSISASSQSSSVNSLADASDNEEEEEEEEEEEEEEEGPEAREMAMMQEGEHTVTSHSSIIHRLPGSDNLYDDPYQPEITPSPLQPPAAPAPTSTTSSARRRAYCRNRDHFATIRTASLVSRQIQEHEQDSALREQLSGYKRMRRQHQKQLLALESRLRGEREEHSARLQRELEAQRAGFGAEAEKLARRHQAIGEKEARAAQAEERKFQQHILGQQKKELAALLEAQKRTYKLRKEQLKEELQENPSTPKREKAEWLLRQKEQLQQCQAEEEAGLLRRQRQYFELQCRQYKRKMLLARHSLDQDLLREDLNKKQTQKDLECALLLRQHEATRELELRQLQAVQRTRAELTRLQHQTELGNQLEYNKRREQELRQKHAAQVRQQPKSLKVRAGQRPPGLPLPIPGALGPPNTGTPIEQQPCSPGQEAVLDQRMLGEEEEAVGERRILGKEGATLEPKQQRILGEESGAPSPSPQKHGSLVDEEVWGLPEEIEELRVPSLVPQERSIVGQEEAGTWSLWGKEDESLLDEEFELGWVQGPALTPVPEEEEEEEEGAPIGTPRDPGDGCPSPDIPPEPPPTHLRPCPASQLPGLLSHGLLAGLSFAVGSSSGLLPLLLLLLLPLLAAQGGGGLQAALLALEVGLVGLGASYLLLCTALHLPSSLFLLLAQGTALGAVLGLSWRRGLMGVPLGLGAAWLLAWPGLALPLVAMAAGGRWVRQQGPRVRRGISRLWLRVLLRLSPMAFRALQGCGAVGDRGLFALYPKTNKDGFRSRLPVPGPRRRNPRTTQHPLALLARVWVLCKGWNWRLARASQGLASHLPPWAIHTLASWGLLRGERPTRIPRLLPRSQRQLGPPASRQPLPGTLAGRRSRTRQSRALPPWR
# [4] = biological target: T4, Serine/threonine-protein kinase TAO3 (Homo sapiens) (UniProt Q9H2K8); conditions: at 10 µM
# T4 sequence (whole entry): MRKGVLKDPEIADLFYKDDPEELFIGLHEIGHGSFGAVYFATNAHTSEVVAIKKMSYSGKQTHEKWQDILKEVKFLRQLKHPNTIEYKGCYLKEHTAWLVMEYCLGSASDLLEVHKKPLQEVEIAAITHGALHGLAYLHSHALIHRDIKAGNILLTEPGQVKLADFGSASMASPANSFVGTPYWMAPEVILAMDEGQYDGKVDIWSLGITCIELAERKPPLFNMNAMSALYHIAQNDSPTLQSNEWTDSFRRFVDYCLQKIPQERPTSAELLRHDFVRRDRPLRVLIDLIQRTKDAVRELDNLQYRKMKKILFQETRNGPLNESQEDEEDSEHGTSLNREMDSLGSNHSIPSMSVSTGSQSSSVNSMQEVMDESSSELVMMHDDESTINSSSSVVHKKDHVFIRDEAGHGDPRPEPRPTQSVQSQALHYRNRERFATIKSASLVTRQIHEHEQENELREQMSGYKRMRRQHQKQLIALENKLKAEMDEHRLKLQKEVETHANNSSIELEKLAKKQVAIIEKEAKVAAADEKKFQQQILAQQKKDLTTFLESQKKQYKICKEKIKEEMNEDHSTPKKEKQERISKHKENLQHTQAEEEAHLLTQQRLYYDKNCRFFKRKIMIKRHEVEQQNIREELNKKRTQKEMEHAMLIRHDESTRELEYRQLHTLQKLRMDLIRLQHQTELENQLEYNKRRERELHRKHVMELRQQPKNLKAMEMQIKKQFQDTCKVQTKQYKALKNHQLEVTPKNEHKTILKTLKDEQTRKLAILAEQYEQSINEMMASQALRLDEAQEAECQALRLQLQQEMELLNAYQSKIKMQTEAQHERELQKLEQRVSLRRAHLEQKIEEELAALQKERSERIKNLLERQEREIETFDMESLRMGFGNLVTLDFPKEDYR
# [5] = biological target: T5, Serine/threonine-protein kinase TBK1 (Homo sapiens) (UniProt Q9UHD2); conditions: at 1 µM
# T5 sequence (whole entry): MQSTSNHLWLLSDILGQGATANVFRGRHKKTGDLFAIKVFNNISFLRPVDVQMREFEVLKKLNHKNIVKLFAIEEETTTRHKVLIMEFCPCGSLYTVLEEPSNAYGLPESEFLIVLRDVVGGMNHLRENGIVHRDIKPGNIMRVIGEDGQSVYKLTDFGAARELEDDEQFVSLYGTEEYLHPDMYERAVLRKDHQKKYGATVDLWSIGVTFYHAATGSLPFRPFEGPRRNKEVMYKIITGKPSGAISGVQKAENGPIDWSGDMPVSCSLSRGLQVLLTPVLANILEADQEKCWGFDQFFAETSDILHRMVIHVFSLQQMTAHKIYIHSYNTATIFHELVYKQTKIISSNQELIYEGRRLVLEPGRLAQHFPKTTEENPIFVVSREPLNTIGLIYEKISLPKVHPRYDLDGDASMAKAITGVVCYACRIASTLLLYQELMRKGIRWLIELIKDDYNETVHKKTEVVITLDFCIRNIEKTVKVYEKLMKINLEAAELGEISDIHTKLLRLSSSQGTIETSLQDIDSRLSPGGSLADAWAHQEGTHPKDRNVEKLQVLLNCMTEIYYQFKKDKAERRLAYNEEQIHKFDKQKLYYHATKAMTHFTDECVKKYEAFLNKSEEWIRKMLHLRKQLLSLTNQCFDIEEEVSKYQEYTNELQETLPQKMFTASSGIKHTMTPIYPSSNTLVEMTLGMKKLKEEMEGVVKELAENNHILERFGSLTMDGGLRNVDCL
# [6] = biological target: T5, Serine/threonine-protein kinase TBK1 (Homo sapiens); conditions: at 10 µM
# [7] = biological target: Insulin-like growth factor 1 receptor (Homo sapiens) (UniProt P08069); conditions: at 10 µM
# Chain of Insulin-like growth factor 1 receptor (Homo sapiens) (P08069 31-736 limits assumed): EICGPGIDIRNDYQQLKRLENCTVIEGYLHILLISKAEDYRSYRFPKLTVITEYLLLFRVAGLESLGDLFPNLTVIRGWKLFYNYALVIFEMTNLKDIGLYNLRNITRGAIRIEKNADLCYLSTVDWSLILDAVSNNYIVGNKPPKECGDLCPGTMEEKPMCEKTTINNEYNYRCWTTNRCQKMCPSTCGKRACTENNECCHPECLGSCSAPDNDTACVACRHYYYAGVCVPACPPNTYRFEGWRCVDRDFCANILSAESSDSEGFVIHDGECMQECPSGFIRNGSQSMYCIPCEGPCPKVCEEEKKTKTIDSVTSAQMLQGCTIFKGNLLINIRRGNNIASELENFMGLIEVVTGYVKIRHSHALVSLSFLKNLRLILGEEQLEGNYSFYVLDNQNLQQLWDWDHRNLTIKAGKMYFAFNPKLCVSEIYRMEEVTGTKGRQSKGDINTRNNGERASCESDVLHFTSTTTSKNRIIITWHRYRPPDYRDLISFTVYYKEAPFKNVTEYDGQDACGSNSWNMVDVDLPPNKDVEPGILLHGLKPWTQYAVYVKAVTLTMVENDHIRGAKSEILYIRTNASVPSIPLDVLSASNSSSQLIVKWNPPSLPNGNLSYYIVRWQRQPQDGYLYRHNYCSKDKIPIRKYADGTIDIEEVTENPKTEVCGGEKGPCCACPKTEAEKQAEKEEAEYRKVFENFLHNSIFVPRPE
# Chain of Insulin-like growth factor 1 receptor (Homo sapiens) (P08069 741-1367 limits assumed): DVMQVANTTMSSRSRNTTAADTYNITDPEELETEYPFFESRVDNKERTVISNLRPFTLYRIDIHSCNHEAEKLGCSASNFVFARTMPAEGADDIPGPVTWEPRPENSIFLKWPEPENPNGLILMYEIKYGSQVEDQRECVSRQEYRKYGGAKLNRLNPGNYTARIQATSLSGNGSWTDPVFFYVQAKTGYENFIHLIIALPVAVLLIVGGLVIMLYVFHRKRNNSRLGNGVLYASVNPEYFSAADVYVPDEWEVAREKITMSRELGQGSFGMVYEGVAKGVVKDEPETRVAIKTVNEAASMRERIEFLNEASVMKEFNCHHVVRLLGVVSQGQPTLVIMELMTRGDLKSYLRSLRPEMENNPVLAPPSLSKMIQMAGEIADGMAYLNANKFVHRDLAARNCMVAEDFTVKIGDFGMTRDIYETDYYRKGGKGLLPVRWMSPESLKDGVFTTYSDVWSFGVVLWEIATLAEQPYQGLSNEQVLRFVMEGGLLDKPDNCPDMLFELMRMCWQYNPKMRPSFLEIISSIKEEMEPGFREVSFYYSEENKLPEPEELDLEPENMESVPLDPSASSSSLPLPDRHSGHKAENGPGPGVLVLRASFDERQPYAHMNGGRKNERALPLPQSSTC
# [8] = biological target: T6, Inhibitor of nuclear factor kappa-B kinase subunit beta (Homo sapiens) (UniProt O14920); conditions: at 10 µM
# T6 sequence (whole entry): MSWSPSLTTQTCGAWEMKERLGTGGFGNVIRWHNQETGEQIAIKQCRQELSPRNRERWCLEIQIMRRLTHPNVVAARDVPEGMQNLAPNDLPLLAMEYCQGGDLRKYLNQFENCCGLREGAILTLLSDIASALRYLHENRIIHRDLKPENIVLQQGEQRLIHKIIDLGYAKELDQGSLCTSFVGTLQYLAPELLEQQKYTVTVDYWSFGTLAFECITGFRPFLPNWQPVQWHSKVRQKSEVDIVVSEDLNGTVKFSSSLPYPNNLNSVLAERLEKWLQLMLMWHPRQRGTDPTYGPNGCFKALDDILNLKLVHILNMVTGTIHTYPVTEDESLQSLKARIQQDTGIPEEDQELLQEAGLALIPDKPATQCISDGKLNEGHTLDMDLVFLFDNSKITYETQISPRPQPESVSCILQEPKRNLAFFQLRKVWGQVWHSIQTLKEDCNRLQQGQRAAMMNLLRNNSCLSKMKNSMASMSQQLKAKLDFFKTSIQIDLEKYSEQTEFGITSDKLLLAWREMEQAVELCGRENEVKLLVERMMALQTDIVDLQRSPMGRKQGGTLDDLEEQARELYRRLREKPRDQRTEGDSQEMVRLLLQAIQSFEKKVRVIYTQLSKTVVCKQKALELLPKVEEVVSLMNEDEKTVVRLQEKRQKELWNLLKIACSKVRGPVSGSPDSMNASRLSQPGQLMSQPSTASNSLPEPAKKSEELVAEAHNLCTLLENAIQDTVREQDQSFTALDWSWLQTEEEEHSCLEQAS
# [9] = biological target: Insulin receptor (Homo sapiens) (UniProt P06213); conditions: at 1 µM
# Chain of Insulin receptor (Homo sapiens) (P06213 28-758 limits assumed): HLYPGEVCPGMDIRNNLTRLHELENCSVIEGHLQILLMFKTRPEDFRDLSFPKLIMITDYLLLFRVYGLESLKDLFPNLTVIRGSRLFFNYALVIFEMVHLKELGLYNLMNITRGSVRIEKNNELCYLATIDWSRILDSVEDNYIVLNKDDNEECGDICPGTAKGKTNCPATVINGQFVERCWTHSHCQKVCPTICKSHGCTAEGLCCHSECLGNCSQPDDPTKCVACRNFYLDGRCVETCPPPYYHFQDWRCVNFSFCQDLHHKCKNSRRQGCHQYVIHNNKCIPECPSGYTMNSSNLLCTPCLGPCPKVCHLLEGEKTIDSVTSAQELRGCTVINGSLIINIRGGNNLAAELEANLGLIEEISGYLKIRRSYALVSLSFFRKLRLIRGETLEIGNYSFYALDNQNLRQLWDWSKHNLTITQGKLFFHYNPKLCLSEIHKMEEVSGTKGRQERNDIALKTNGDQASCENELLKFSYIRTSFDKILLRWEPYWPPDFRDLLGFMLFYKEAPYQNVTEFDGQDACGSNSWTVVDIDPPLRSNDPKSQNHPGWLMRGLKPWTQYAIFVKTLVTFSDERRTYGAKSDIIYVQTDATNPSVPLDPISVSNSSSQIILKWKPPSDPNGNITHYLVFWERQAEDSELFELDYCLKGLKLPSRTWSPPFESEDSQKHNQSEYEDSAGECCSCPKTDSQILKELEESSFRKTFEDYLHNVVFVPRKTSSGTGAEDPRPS
# Chain of Insulin receptor (Homo sapiens) (P06213 763-1382 limits assumed): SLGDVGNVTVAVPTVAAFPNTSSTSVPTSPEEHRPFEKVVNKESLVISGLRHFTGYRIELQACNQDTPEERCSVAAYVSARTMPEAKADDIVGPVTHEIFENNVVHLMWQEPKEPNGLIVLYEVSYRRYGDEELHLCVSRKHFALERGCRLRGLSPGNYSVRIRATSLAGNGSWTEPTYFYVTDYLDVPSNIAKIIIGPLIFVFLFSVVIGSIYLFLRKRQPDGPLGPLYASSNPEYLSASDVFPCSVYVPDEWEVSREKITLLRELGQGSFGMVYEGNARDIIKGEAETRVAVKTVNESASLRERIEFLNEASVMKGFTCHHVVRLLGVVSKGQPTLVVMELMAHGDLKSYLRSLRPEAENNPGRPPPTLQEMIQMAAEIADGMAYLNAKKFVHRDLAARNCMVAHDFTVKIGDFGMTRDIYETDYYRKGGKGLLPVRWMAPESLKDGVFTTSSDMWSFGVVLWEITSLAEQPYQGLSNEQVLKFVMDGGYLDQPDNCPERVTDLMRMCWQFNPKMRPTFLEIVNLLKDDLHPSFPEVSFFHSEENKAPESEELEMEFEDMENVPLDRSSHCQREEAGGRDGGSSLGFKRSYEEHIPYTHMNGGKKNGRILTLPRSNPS
structure (smiles),measurement,setting,value
N#Cc1c(NC(=O)c2cccc3ccccc23)sc2c1CCCC2,residual activity,[1],93%
same,residual activity,[2],93%
same,residual activity,[3],99%
same,residual activity,[4],88%
same,residual activity,[5],67%
same,residual activity,[6],73%
same,residual activity,[7],124%
same,residual activity,[8],100%
same,residual activity,[9],137%

# Source: ChEMBL document CHEMBL2218924, “A broad activity screen in support of a chemogenomic map for kinase signalling research and drug discovery” (Biochem J, 2013)
